Experimental data reported in PubChem BioAssay (NCI).
This is part of a sample that, as a whole, favours compounds with a hit. Of some 83,000 tested, about 20% had one in any assay.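 Treatment: one concentration, 48 hours, 96-well format. Scoring: percent growth, with anything below 10 considered active.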 Unmarked numbers belong to inactive results. Activity calls are given as the source filed them.

What follows are compounds tested on HL-60(TB) leukemia (assay: NCI-60 one-dose screen, 48 h (100 = growth as untreated, 0 = no growth, -100 = all killed)). Settings: 10 µM unless noted.
For `Clc1ccc2c(NCCCn3ccnc3)c3oc4ccccc4c3nc2c1`, the growth was 40.4%.
`C=C(C)C(=O)O[C@H]1C[C@@]2(C)OC(=CC2=O)/C(C)=C\[C@H]2OC(=O)C(=C)[C@H]12` was tested, and the growth was -20.9% (active).
For `C[C@@H]1C[C@H]2C(=O)OCC(NC(=O)[C@H](Cc3cc(F)cc(F)c3)NC(=O)Nc3ccc(Cl)cc3F)C(=O)N3CCC[C@H]3C(=O)N3CCCC[C@H]3C(=O)N[C@@H](C)C(=O)N2C1` (stereo not given in full), the growth was 6.2% (active).
`O=C1[C@H]2Cc3c([nH]c4ccccc34)[C@@H](c3c(Cl)cccc3Cl)N2C(=O)CN1C1CCN(CC2CCCCC2)CC1` was tested, and the growth was 35.4%.
`CNC(=O)c1cc(-c2ccc(NC(=S)Nc3cc(C(F)(F)F)cc(C(F)(F)F)c3)cc2)nc2cccnc12` was tested, and the growth was 121%.
Compound `COc1ccc(NC2=C(Cl)C(=O)C(C)=C(C)C2=O)cc1OC` has a growth of 88.4%.
For `COC(=O)C1(C)CCC[C@]2(C)[C@H]3C[C@H]4C(C(C)C)=C[C@]3(CC[C@@H]12)[C@H]1[C@@H]4[C@@H](OC(=O)c2ccco2)CC[C@@H]1OC(=O)c1ccco1` (stereo not given in full), the growth was 91.9%.
`OC1CCN(CCCOc2c3ccccc3nc3c2oc2ccccc23)CC1` was tested, and the growth was 6.8% (active).
`CN1CCN(Cc2ccc(NC(=O)c3cncc(C#Cc4cnc5ccc(O[C@@H]6CCOC6)nn45)c3)cc2C(F)(F)F)CC1` was tested, and the growth was -48.8% (active).
For `CCOc1ccccc1NC1=C(Cl)C(=O)c2nc(C)ccc2C1=O`, the growth was -36.8% (active).
With `COc1cc(OC)c(S(N)(=O)=O)cc1C(=O)/C=C/c1ccc(Cl)cc1` the growth was -9% (active).
Work on `CC(=O)Nc1nc(C)c(-c2csc(Nc3ccccc3)n2)s1` yielded a growth of 33.6%.
In the case of `C#C[C@]1(O)CC[C@H]2[C@@H]3CC=C4c5sc(Nc6nc(C)cc(OC)n6)nc5CC[C@]4(C)[C@H]3CC[C@@]21C`, the growth is reported as 12.1%.
In the case of `CCc1ccc(NC(=O)N[C@@H](Cc2cc(F)cc(F)c2)C(=O)N[C@@H]2C(=O)N3CCC[C@H]3C(=O)N3CCO[C@H](C)[C@H]3C(=O)N[C@@H](CO)C(=O)N3C[C@H](C)C[C@H]3C(=O)O[C@H]2C)c(F)c1`, the growth is reported as 15.4%.
`O=C1Nc2ccccc2/C1=N\c1nnc(-c2ccccc2)o1` showed a growth of 99.6%.
In the case of `N#C/C(=C\c1ccc(Cl)cc1Cl)C(N)=O`, the growth is reported as 90.9%.
`N#Cc1c(-c2cccs2)cc(-c2cnccn2)nc1SCC(=O)N/N=C/c1ccc(Cl)cc1` gave a growth of 110%.
For `CCOc1cccc(-c2nc3sccn3c2-c2ccnc(S(C)(=O)=O)n2)c1`, the growth was 36.9%.
In the case of `C/C(=C(\c1ccc(O)cc1)c1ccc(OCCN2CCCCCC2)cc1)c1ccc(Cl)cc1`, the growth is reported as -49.2% (active).
`CC(=O)C1=C(C)NC(NNC(N)=S)=NC1c1ccccc1` (stereo not given) gave a growth of 148%.
Work on `CCn1c2ccc(/C=N/NS(=O)(=O)CCN(C)C)cc2c2cc(/C=N/NS(=O)(=O)CCN(C)C)ccc21` yielded a growth of 103%.
Work on `CCCCc1nc(/C=N/Nc2nc(Nc3ccccc3)nc(Nc3ccc(S(N)(=O)=O)cc3)n2)c(Cl)[nH]1` yielded a growth of 118%.
`C=C(C=O)[C@@H]1CC[C@]2(C)[C@H](CC=C3[C@H]4[C@@H](C)[C@H](C)CC[C@]4(C(=O)OC)CC[C@]32C)[C@@]1(C)CCC#N` was tested, and the growth was -25.2% (active).
`COc1ccc(COc2ccc(/C=C3/C(=O)Nc4cc(Cl)ccc43)cc2)cc1` showed a growth of 119%.
`O=C(Nc1cc(F)cc2cccnc12)c1cnc(N2CCOCC2)cn1` showed a growth of 36.9%.
With `C=CCn1c(SCC(=O)Nc2ccc(C(=O)/C=C/c3ccc(C)cc3)cc2)nnc1-c1c[nH]c2ccccc12` the growth was 98.4%.
`O=C(O)CCCCCN1C(=O)/C(=C/c2ccc(O)c(O)c2)SC1=S` showed a growth of 101%.
`COC(=O)c1c(C(=O)OC)c2n(CC(=O)Nc3cccc4cccnc34)c3ccccc3n2c1C(=O)c1ccc(C)cc1` gave a growth of 99.2%.
In the case of `COc1ccc(CCN2C(=O)/C(=C/c3nc(CO)cs3)SC2=S)cc1`, the growth is reported as 59.4%.
In the case of `CC(C)SC1=NC(=C(C(=N1)NC2=ClC=CC=C2)C#N)C3=CC=CC=C3`, the growth is reported as 84.5%.
For `O=c1c2c(O)cccc2oc2c3c(cc(O)c12)O[C@H]1OC=C[C@@H]31`, the growth was 89.7%.
For `CC(C)(C)CC(C)(C)n1nnnc1C(Nc1nccs1)c1cc2cccc3ccc4cccc1c4c32` (stereo not given), the growth was 107%.
`COC(=O)N1CCN(CCNCc2ccc(NC(=O)c3ccc(C)c(C#Cc4cnc5cccnn45)c3)cc2C(F)(F)F)CC1` was tested, and the growth was -12.3% (active).
With `C#CCOc1ccc(C(Nc2ccc(OC)cc2)c2nnnn2C2CCCCC2)cc1` (stereo not given) the growth was 84.7%.
`CSCCC(C(=O)O)N1C(=O)/C(=C/c2ccc(O)c(O)c2)SC1=S` (stereo not given) showed a growth of 103%.
In the case of `CC1CCc2c(sc3nc(SCC(=O)N/N=C/c4ccc(Cl)cc4)n(-c4ccccc4)c(=O)c23)C1` (stereo not given), the growth is reported as 107%.
In the case of `CN1CCN(CCNc2nc(-c3cccc(NS(=O)(=O)c4cccc5c(N(C)C)cccc45)c3)cs2)CC1`, the growth is reported as 45%.
For `COC(=O)CCCNCCCn1ccc2cc(NCc3cccc(-c4ccccc4)c3C)ccc21`, the growth was 16.7%.
Compound `C#CCOc1ccc(C(Nc2ccc(Cl)cc2)c2nnnn2C2CCCCC2)cc1` (stereo not given) has a growth of 83.8%.
In the case of `N#Cc1ccc(/C=N/NC(=O)c2[nH]c3ccc(Br)cc3c2-c2ccccc2)s1`, the growth is reported as -40% (active).
